We go through 40 molecules from PubChem BioAssay (NCATS).

Molecules are shown by their SMILES. Results filed as inconclusive are left out. Active and inactive are the calls of the source. The call rests on the fitted dose curve. Peptide text beside a SMILES is read from it.
On the % scale 0 is the no-effect control and ±100 the full control effect; potency means the concentration at half of the fitted maximal effect.

The assay is described as follows: Cytotoxicity counterscreen for inhibitors of SARS-CoV-2 cell entry (AID 1645845). Further: nearly all actives have a fitted effect of over 50% in size. The following applies: cell viability (SARS-CoV-2 entry assay cells); series mostly up to 57.1 µM; activity change, negative = cytotoxicity: at the top concentration. An excerpt:
Assay Provider: Wei Zheng, Ph.D.
National Center for Advancing Translational Sciences, National Institute of Health, Rockville, MD.
SARS-CoV-2 spike protein, within the viral envelope, mediates viral attachment and infection of host cells. The SARS-CoV-2 spike protein specifically binds to the host receptor ACE2 (Angiotensin-converting enzyme 2). This interaction promotes endocytosis of the viral particle, additional events lead to viral-host cell membrane fusion and release of the viral contents, allowing viral replication.
While SARS-CoV-2 requires BSL-3 facilities for live virus work, pseudo-typed partices (PP) that incorporate SARS-CoV-2 spike proteins without replication elements could facilitate studies on viral entry mechanisms in a BSL-2 setting. This PP cell entry assay could also enable screening of small molecule compound libraries in BSL-2 setting to identify inhibitors of SARS-CoV-2 cell entry. To eliminate false positive compounds, ATP content cytotoxicity assay was screened in the same cell line.
SEQUENCE No. (e.g., 1, 2, 3, etc.); […] (e.g., Cells, Incubation, Reagent, etc.); VALUE and DESCRIPTION.
1. Cells. Seed 1500 HEK293-ACE2 cells (Expi293F with stable expression of human ACE2) in 2 uL/well media (DMEM, 10% FBS, 1x L-glutamine, 1x Pen/Strep, 1 ug/ml puromycin) in white 1536-well assay plates (Greiner #782073).
2. Incubation. Incubate at 37 C with 5% CO2 overnight (~16 h).
3. Compounds. Dispense 23 nL/well compounds in DMSO via pin transfer.
4. Incubation. Incubate for 1 h at 37C 5% CO2.
5. Reagent. Dispense 2 uL/well of media (DMEM, 10% FBS, 1x L-glutamine, 1x Pen/Strep, 1 ug/ml puromycin).
6. Incubation. Incubate at for 48h at 37C 5% CO2
7. Reagent. Dispense 4 uL/well of ATPLite 1step luminescence assay reagent (PerkinElmer #6016739).
8. Incubation. Incubate for 15 min at room temperature.
9. Detection. Read luminescence signal (Viewlux plate reader, PerkinElmer). Data was normalized with wells containing cells as 100%, and wells without cells (media only control) as 0%.
Take `NC(=O)C1(N2CCCCC2)CCN(CCCN2c3ccccc3CCc3ccccc32)CC1`: the Potency was 31.6 µM (active). Take `CC(=O)N1CCC[C@H]1C(=O)N[C@@H](Cc1cnc[nH]1)C(=O)N[C@@H](CO)C(=O)N[C@@H](CS)C(=O)N[C@@H](CC(N)=O)C(N)=O` (Ac-PHSCN-NH2): the molecule was classed as inactive. On to `CCN(CCCOc1ccc2c(Nc3cc(CC(=O)Nc4cccc(F)c4)[nH]n3)ncnc2c1)CCOP(=O)(O)O`, for which the “activity change, negative = cytotoxicity” value was 0.67% (inactive). Take `CO[C@@H](COC(N)=O)C1=C(N2CC2)C(=O)C(C)=C(N2CC2)C1=O`: the molecule was called inactive. As for `C=CCNC1=C2C[C@@H](C)C[C@H](OC)[C@H](O)[C@@H](C)/C=C(\C)[C@H](OC(N)=O)[C@@H](OC)/C=C\C=C(/C)C(=O)NC(=CC1=O)C2=O`, the Potency is 25.1 µM (active). As for `[2H]c1nc(C)nc([2H])c1-c1cc(NC[C@@H](C)c2cccc3c(C(=O)NC)ccnc23)ncn1`, the result was inactive. For `CCc1nc(C(N)=O)c(Nc2ccc(N3CCC(N4CCN(C)CC4)CC3)c(OC)c2)nc1NC1CCOCC1`, the “activity change, negative = cytotoxicity” value is -18.6% (inactive). Consider `CC1(C)CCC2(CC1)N[C@@H](C(=O)N[C@@H]1CC[C@@H](C(N)=O)OC1)[C@H](c1ccnc(Cl)c1F)[C@]21C(=O)Nc2cc(Cl)ccc21`, for which the “outcome” value is “inactive [at 37.9 µM]”. Still for that read-out and setting: the same measure for `COc1ccccc1C(=O)Nc1cc2c(cc1N1CCNC[C@H]1C)n(C)c(=O)n2C`: “inactive”; for `N#C[C@@H]1C[C@@H]2C[C@@H]2N1C(=O)[C@@H](N)C12CC3CC(CC(O)(C3)C1)C2`: “inactive”. Still for that read-out and setting: the same measure for `CC1(C)CC(O)CC(C)(C)N1O`: “inactive”; for `CC(=O)N1CCC(Nc2cc(C(=O)NC[C@H](O)CN3CCc4ccccc4C3)ncn2)CC1`: “inactive”; for `COC1CC(C(=O)c2ccc3c(N)ncc(-c4ccc(-c5cnn(C)c5)cc4)c3n2)C1` (stereo not given): “inactive”.

Regarding `COc1cc2c(cc1OCCCN1CCCC1)N=C(N)C21CCC1`, the call was inactive. As for `OCC(O)COc1ccc(Cl)cc1` (stereo not given), the “outcome” value was “inactive [at 171 µM]”. As for `CC(=O)Oc1c(C)cc(OCC(O)CNC(C)C)c(C)c1C` (stereo not given), the “outcome” value is “inactive [at 114 µM]”. As for `CC(C)(C)NC(=O)[C@H]1CC[C@H]2[C@@H]3CC=C4C=C(C(=O)O)CC[C@]4(C)[C@H]3CC[C@]12C`, the “activity change, negative = cytotoxicity” value is -11.9% (inactive). Consider `Cc1onc(-c2c(F)cccc2Cl)c1C(=O)N[C@@H]1C(=O)N2[C@@H]1SC(C)(C)[C@H]2C(=O)O`, for which the result was inactive. Regarding `CO[C@H]1/C=C/O[C@@]2(C)Oc3c(C)c(O)c4c(O)c(c(/C=N/N5CCN(C)CC5)c(O)c4c3C2=O)NC(=O)/C(C)=C\C=C\[C@H](C)[C@H](O)[C@@H](C)[C@@H](O)[C@@H](C)[C@H](OC(C)=O)[C@@H]1C`, the “activity change, negative = cytotoxicity” value was -21.7% (inactive). Turning to `C=C[C@H]1CN2CC[C@H]1C[C@H]2[C@H](O)c1ccnc2ccccc12`, the molecule was classed as inactive. On to `CC(C)(O)CNc1ncc(-c2ccnc(Nc3ccncc3)n2)c(CC2CC2)n1`, for which the Potency is 25.1 µM (active). Consider `CC(C)n1cc(-c2ccc3c(c2)N(C)CC3)c2c(NS(=O)(=O)c3ccn(C)n3)ccnc21`, for which the call was inactive. For `Nc1nccc(-c2c(-c3ccc(F)cc3)ncn2C2CCCCC2)n1`, the “activity change, negative = cytotoxicity” value is -15.9% (inactive). For the molecule `CCCC[C@H](C)C[C@H](O)/C=C/[C@H]1[C@H](O)CC(=O)[C@@H]1CCCC/C=C/C(=O)O`, the outcome was inactive. For `Cc1c(O)c(=O)ccn1C`, the “outcome” value was “inactive [at 114 µM]”. For the molecule `Nc1ncnc2c1ncn2[C@@H]1O[C@H](CO)C[C@H]1O`, the “activity change, negative = cytotoxicity” value is -8.02% (inactive). Still for that read-out and setting: the same measure for `COc1cc2ncnc(Oc3cccc(NC(=O)Nc4cc(C(C)(C)C(F)(F)F)on4)c3)c2cc1OC`: -0.114% (inactive). As to `Cc1cc(C)c2c(c1)[C@@H](N(Cc1cc(C(F)(F)F)cc(C(F)(F)F)c1)c1nnn(C)n1)CCCN2CC1CCC(C(=O)O)CC1` (stereo not given in full), the result was inactive. As to `O=C(Nc1cnn2ccc(N3CCC[C@@H]3c3cc(F)ccc3F)nc12)N1CC[C@H](O)C1`, the result was inactive. As to `COC[C@@H](c1ccc(C(F)(F)F)cc1)N1CCN(C2(C)CCN(C(=O)c3c(C)ncnc3C)CC2)C[C@@H]1C`, the “activity change, negative = cytotoxicity” value is 1.53% (inactive). As to `C#C[C@]1(O)CC[C@H]2[C@@H]3CCC4=CC(=O)CC[C@@H]4[C@H]3C(=C)C[C@@]21CC`, the result was inactive. The same measure, in the same setting: the same measure for `Cn1cc(-c2nc(N[C@@H]3CCCC[C@@H]3N)c(F)c3c2C(=O)NC3)cn1`: “inactive [at 5.25 µM]”; for `CC/C=C\C/C=C\C/C=C\C/C=C\C/C=C\C/C=C\CCC(=O)O`: “inactive”; for `CC1(N)CCN(c2cnc(-c3cccc(Cl)c3Cl)c(N)n2)CC1`: “inactive [at 27.1 µM]”.

For the molecule `Cc1cc2nc3c(=O)[nH]c(=O)nc-3n(C[C@H](O)[C@H](O)[C@H](O)COP(=O)(O)OP(=O)(O)OC[C@H]3O[C@@H](n4cnc5c(N)ncnc54)[C@H](O)[C@H]3O)c2cc1C`, the “outcome” value is “inactive [at 27.1 µM]”. In the case of `O=[N+]([O-])c1ccc(/C=C/c2cccc(CO)n2)o1`, the “activity change, negative = cytotoxicity” value was -10.1% (inactive).

Take `CCCCCCCCCCCCCCCC(=O)OC[C@@H](O)[C@H]1OC[C@H](O)[C@H]1O`: the call was inactive. Same read-out and setting: next, `CC(C)CC(NC(=O)CNC(=O)C(Cc1ccc(O)cc1)NC(=O)C(CO)NC(=O)C(Cc1c[nH]c2ccccc12)NC(=O)C(Cc1cnc[nH]1)NC(=O)C1CCC(=O)N1)C(=O)NC(CCCN=C(N)N)C(=O)N1CCCC1C(=O)NCC(N)=O` (stereo not given): “inactive”. Turning to `CC(C)(O)CNc1nc(Nc2ccnc(C(F)(F)F)c2)nc(-c2cccc(C(F)(F)F)n2)n1`, the “activity change, negative = cytotoxicity” value was -7.57% (inactive). As for `CCn1nc(C2CCN(C(=O)CCO)CC2)nc1-c1cnc(N)c(-c2nnc(C(C)(C)C)o2)n1`, the “activity change, negative = cytotoxicity” value is -10.2% (inactive).
